# Laboratory results as given in PubChem BioAssay AID720651 (The Scripps Research Institute Molecular Screening Center, 2013).
# Some of the results follow. Activity calls are given as the source filed them. The rule behind the calls is not given here.
# Assay: molecules binding r(CAG) RNA repeats, late stage dose response, late-stage follow-up, biochemical, fluorescence, dose response, powder samples (AID 720651)
# Settings: r(CAG) RNA TO-PRO-1 dye displacement
compound,measurement,value
O=C1CC(=O)N(Cc2ccccc2)C(=O)N1CCCCCCN1C(=O)CC(=O)N(Cc2ccccc2)C1=O,IC50,1.44 µM (active)
